Among the data in PubChem BioAssay (EPA / NIEHS) are outcome and AC50 values, retold here.

Activity calls are given as the source filed them. How the source made its calls: active means hit-call score of the fitted dose curve at least 0.9, where 1 is the maximum; inactive means score below 0.9.

Read-out in assay [1]: TIMP metallopeptidase inhibitor 1 (TIMP1), TIMP1 (gene 7076)
Briefly: BSK_hDFCGF_TIMP1: BioMAP Diversity Plus: hDFCGF Assay for TIMP metallopeptidase inhibitor 1 (TIMP1) Biomarker Activity (AID 2283062). Particulars: primary human foreskin fibroblasts; actives raise or lower the signal. In a few lines: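 Bidirectional curve fitting against DMSO baseline yielded this endpoint, based on ELISA detection of TIMP-1 in primary human foreskin fibroblasts exposed to compound for 24 h.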

Read-out in assay [2]: Monokine induced gamma interferon (MIG), CXCL9 (gene 4283)
Briefly: BSK_hDFCGF_MIG: BioMAP Diversity Plus: hDFCGF Assay for Monokine induced gamma interferon (MIG) Biomarker Activity (AID 2283063). The conditions noted are these: primary human foreskin fibroblasts; actives raise or lower the signal. In a few lines: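 Endpoint derived by bidirectional fitting relative to DMSO; MIG quantified via ELISA in primary human foreskin fibroblasts harvested 24 h after dosing.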

Read-out in assay [3]: Matrix Metallopeptidase 1 (MMP1), MMP1 (gene 4312)
Briefly: BSK_hDFCGF_MMP1: BioMAP Diversity Plus: hDFCGF Assay for Matrix Metallopeptidase 1 (MMP1) Biomarker Activity (AID 2283064). The conditions noted are these: primary human foreskin fibroblasts; actives raise or lower the signal. The essentials:
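Primary human foreskin fibroblasts exposed to chemicals for 24 h; MMP1 measured by ELISA. Cytotoxicity tracked by SRB staining in parallel cultures; bidirectional fit relative to DMSO.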

Read-out in assay [4]: Plasminogen activator inhibitor-1 (PAI1), SERPINE1 (gene 5054)
As to the kind of experiment: BSK_hDFCGF_PAI1: BioMAP Diversity Plus: hDFCGF Assay for Plasminogen activator inhibitor-1 (PAI1) Biomarker Activity (AID 2283066). The conditions noted are these: primary human foreskin fibroblasts; actives raise or lower the signal. In a few lines: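 PAI-1 levels, determined by ELISA, served as the endpoint in human foreskin fibroblast cultures exposed to compound for 24 h, with DMSO as baseline.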

Read-out in assay [5]: Intercellular Adhesion Molecule 1 (ICAM1), ICAM1 (gene 3383)
As to the kind of experiment: BSK_KF3CT_ICAM1: BioMAP Diversity Plus: KF3CT Assay for Intercellular Adhesion Molecule 1 (ICAM1) Biomarker Activity (AID 2283067). The conditions noted are these: primary human keratinocytes with fibroblasts; actives raise or lower the signal. The essentials: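 Bidirectional curve fitting against a DMSO baseline was applied to ICAM-1 ELISA signal from primary human skin co-cultures harvested 24 h after treatment, with SRB staining of parallel wells for overt cytotoxicity.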

Read-out in assay [6]: Interferon-gamma inducible Protein 10 (IP10), CXCL10 (gene 3627)
As to the kind of experiment: BSK_KF3CT_IP10: BioMAP Diversity Plus: KF3CT Assay for Interferon-gamma inducible Protein 10 (IP10) Biomarker Activity (AID 2283068). The conditions noted are these: primary human keratinocytes with fibroblasts; actives raise or lower the signal. The essentials:
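ELISA read-out of IP-10 after 24 h chemical dosing of human skin primary co-culture (keratinocytes, foreskin fibroblasts). Gain or loss of signal relative to DMSO, bidirectional curve fit.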

Assay [7] is described as follows: BSK_KF3CT_SRB: Viability Assessment in the BioMAP Diversity Plus: KF3CT Assay (AID 2283069).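 Further: total protein by sulforhodamine B staining as a cytotoxicity measure; read 24 h after compound addition; fitted for both signal gain and loss against DMSO baseline.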 Particulars: primary human keratinocytes with fibroblasts. The essentials:
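Human keratinocyte and foreskin fibroblast co-culture exposed to chemical for 24 h. Total protein measured in parallel cultures by 0.1% sulforhodamine B staining after 10% TCA fixation, read at 560 nm; bidirectional fit relative to DMSO.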

Read-out in assay [8]: Interleukin-1 alpha (IL1a), IL1A (gene 3552)
As to the kind of experiment: BSK_KF3CT_IL1a: BioMAP Diversity Plus: KF3CT Assay for Interleukin-1 alpha (IL1a) Biomarker Activity (AID 2283070). Particulars: primary human keratinocytes with fibroblasts; actives raise or lower the signal. The essentials:
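Primary human keratinocyte plus foreskin fibroblast co-culture, dosed and measured at 24 h in 96-well plates. IL-1a level quantified by ELISA; bidirectional fit relative to DMSO.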

Read-out in assay [9]: TIMP metallopeptidase inhibitor 2 (TIMP2), TIMP2 (gene 7077)
As to the kind of experiment: BSK_KF3CT_TIMP2: BioMAP Diversity Plus: KF3CT Assay for TIMP metallopeptidase inhibitor 2 (TIMP2) Biomarker Activity (AID 2283071). The conditions noted are these: primary human keratinocytes with fibroblasts; actives raise or lower the signal. The essentials: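 Keratinocyte–fibroblast co-culture, 24 h exposure; TIMP-2 ELISA, DMSO-normalised bidirectional fit. Parallel SRB (0.1%, TCA-fixed, 560 nm) total-protein staining gauges cytotoxicity.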

Read-out in assay [10]: Transforming growth factor beta 1 (TGFb1), TGFB1 (gene 7040)
As to the kind of experiment: BSK_KF3CT_TGFb1: BioMAP Diversity Plus: KF3CT Assay for Transforming growth factor beta 1 (TGFb1) Biomarker Activity (AID 2283072). Particulars: primary human keratinocytes with fibroblasts; actives raise or lower the signal. In a few lines: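 Signal changes in either direction, relative to DMSO, define activity here. TGF-b1 is read by ELISA from a human keratinocyte-fibroblast co-culture 24 h post-dose.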

Read-out in assay [11]: C-C motif chemokine 2 (Homo sapiens) (UniProt P13500)
Briefly: BSK_KF3CT_MCP1: BioMAP Diversity Plus: KF3CT Assay for Monocyte Chemoattractant Protein 1 (MCP1/CCL2) Biomarker Activity (AID 2283073). The conditions noted are these: primary human keratinocytes with fibroblasts; actives raise or lower the signal. In a few lines: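 Biomarker MCP-1 is measured by ELISA in primary human keratinocytes co-cultured with foreskin fibroblasts, 24 h after chemical treatment; DMSO serves as the negative control and activity baseline.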

Read-out in assay [12]: Matrix Metallopeptidase 9 (MMP9), MMP9 (gene 4318)
Briefly: BSK_KF3CT_MMP9: BioMAP Diversity Plus: KF3CT Assay for Matrix Metallopeptidase 9 (MMP9) Biomarker Activity (AID 2283074). The conditions noted are these: primary human keratinocytes with fibroblasts; actives raise or lower the signal. In a few lines: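 Human keratinocyte and foreskin fibroblast co-culture exposed to chemicals for 24 h; MMP9 biomarker measured by ELISA, bidirectional fitting relative to DMSO; cytotoxicity tracked by SRB total protein staining in parallel cultures.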

Read-out in assay [13]: urokinase plasminogen activator (uPA), PLAU (gene 5328)
As to the kind of experiment: BSK_KF3CT_uPA: BioMAP Diversity Plus: KF3CT Assay for urokinase plasminogen activator (uPA) Biomarker Activity (AID 2283075). Particulars: primary human keratinocytes with fibroblasts; actives raise or lower the signal. In a few lines: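 Primary human keratinocyte/foreskin fibroblast co-culture exposed to chemical; uPA measured by ELISA at 24 h. Bidirectional fit versus DMSO, with parallel SRB total-protein staining for cytotoxicity.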

Read-out in assay [14]: CD40, CD40 (gene 958)
As to the kind of experiment: BSK_LPS_CD40: BioMAP Diversity Plus: LPS Assay for CD40 Biomarker Activity (AID 2283076). The conditions noted are these: primary human HUVEC with PBMC; actives raise or lower the signal. In a few lines:
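Using a multiplexed primary human co-culture (umbilical vein endothelium plus PBMC), CD40 was read by ELISA 24 h after dosing, with cytotoxicity tracked by sulforhodamine B staining of parallel cultures and activity fitted bidirectionally versus DMSO.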

Read-out in assay [15]: E-selectin (Homo sapiens) (UniProt P16581)
Briefly: BSK_LPS_Eselectin: BioMAP Diversity Plus: LPS Assay for Eselectin Biomarker Activity (AID 2283077). Particulars: primary human HUVEC with PBMC; actives raise or lower the signal. In a few lines: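 Dose chemical onto LPS-driven HUVEC/PBMC co-culture; after 24 h, run ELISA for E-selectin; fit up- and down-going responses relative to DMSO control.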

Read-out in assay [16]: Interleukin-8 (IL8), CXCL8 (gene 3576)
As to the kind of experiment: BSK_LPS_IL8: BioMAP Diversity Plus: LPS Assay for Interleukin-8 (IL8) Biomarker Activity (AID 2283078). The conditions noted are these: primary human HUVEC with PBMC; actives raise or lower the signal. The essentials:
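In this LPS system, chemical-treated human umbilical vein endothelium/PBMC co-cultures were harvested at 24 h for IL-8 ELISA.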

A short description of assay [17]: BSK_LPS_SRB: Viability Assessment in the BioMAP Diversity Plus: LPS Assay (AID 2283079).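 Further: total protein by sulforhodamine B absorbance as a cytotoxicity measure; measured one day after compound addition; fitted in both directions against DMSO so loss or gain of signal counts.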 The conditions noted are these: primary human HUVEC with PBMC. In a few lines: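 Cytotoxicity endpoint in human endothelial–PBMC co-culture: 24 h exposure, then SRB (0.1%) staining, 560 nm read.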
Read-out in assay [18]: Interleukin-1 alpha (IL1a), IL1A (gene 3552)
Briefly: BSK_LPS_IL1a: BioMAP Diversity Plus: LPS Assay for Interleukin-1 alpha (IL1a) Biomarker Activity (AID 2283080). The conditions noted are these: primary human HUVEC with PBMC; actives raise or lower the signal. In a few lines: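 Primary human HUVEC and PBMC co-culture stimulated with LPS is dosed and harvested at 24 h. Both increases and decreases in ELISA-measured IL-1a are scored relative to DMSO.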

Read-out in assay [19]: Monocyte Chemoattractant Protein-1 (MCP1), CCL2 (gene 6347)
As to the kind of experiment: BSK_LPS_MCP1: BioMAP Diversity Plus: LPS Assay for Monocyte Chemoattractant Protein-1 (MCP1) Biomarker Activity (AID 2283081). The conditions noted are these: primary human HUVEC with PBMC; actives raise or lower the signal. The essentials: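 Values derive from bidirectional fitting against DMSO of ELISA-measured MCP-1 in a human primary endothelial and mononuclear cell co-culture, 24 h after chemical addition under LPS activation.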

Read-out in assay [20]: Vascular cell adhesion molecule 1 (VCAM1), VCAM1 (gene 7412)
Briefly: BSK_hDFCGF_VCAM1: BioMAP Diversity Plus: hDFCGF Assay for Vascular cell adhesion molecule 1 (VCAM1) Biomarker Activity (AID 2283065). Particulars: primary human foreskin fibroblasts; actives raise or lower the signal. The essentials: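 Measured after 24 h chemical treatment of primary human skin fibroblasts, VCAM-1 was detected by ELISA and concentration-response analysed in both directions versus DMSO vehicle.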

E-selectin (Homo sapiens), sequence (P16581 whole entry, looked up): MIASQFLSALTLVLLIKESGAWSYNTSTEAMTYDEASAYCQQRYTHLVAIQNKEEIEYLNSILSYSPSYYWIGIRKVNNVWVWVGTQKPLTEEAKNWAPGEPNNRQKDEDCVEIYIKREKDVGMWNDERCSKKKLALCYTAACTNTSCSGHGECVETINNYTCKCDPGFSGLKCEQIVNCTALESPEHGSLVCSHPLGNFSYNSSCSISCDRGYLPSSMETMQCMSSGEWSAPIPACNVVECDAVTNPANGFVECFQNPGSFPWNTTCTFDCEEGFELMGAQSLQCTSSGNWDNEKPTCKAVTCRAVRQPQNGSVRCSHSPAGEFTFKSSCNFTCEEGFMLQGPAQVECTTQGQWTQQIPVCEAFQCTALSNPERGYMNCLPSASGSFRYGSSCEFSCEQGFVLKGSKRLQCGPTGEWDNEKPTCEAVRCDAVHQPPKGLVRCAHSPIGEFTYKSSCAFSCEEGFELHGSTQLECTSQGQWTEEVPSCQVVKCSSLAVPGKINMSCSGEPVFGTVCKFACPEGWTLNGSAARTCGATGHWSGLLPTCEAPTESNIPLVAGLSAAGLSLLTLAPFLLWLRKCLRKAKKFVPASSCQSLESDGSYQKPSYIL

The term AC50 denotes the concentration at which the activity in the assay is half-maximal. Take `CCCCOCCOCCOCc1cc2c(cc1CCC)OCO2`: the result in assay [1], in assay [2], in [4], in assay [5], in [6] and in [7] was inactive. The outcome in assay [8], in assay [9], in assay [10], in [11], in assay [12] and in assay [13] was inactive. Besides, the outcome in assay [15], in assay [18] and in assay [19] was inactive. The half-maximal activity concentration (AC50) in assay [3] is 3.97 µM (active); in assay [14], 20 µM (active); in [16] it was 13.3 µM (active); in assay [17] it was 12.1 µM (active).

Turning to `COc1nc(C)nc(NC(=O)NS(=O)(=O)c2ccccc2OCCCl)n1`, the result in assay [1], in assay [2], in assay [3], in assay [20], in [4] and in assay [5] was inactive. For the same compound, the result in assay [6], in assay [7], in assay [8], in [9], in [11] and in [12] was inactive. Also, the outcome in assay [13], in [14], in [15], in [16], in assay [17] and in assay [18] was inactive. Moreover, the outcome in assay [19] was inactive.

With `CCC(O)=C1C(=O)CC(C(=O)O)CC1=O` (configuration not stated), the outcome in [1], in [2], in assay [3], in assay [4], in [5] and in [6] was inactive. The outcome in assay [7], in assay [8], in [9], in assay [10], in assay [11] and in assay [12] was inactive. Further, the outcome in [13], in assay [14], in assay [15], in assay [16], in [17] and in assay [18] was inactive. In addition, the outcome in assay [19] was inactive.
